Bioassay records (PubChem)
Rows were chosen to be rich in hits. Some 7.3% of all compounds tested hit in one or more screens of this group.
ELG1 genotoxic – inducers of genotoxicity in HEK293T ELG1-luciferase cells; actives 1.3% (n = 330,000); HEK293T ELG1-luciferase reporter, luminescence, 16 h; Potency, µM (doses to about 46 µM), actives largely listed as activators; note: nearly all actives have a fitted effect of over 60% in size
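HEK293T cells expressing luciferase-tagged ELG1 were treated with compound or DMSO for 16 hr at 37°C. Luciferase activity was then read after 30 min with ONE-Glo at room temperature; rising signal flags genetic stress.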
NPC1 promoter act – activates the NPC1 promoter; Huh7 NPC1 promoter luciferase reporter, 24 h; Potency, µM (titrated, usually from 9.22 µM), most hits filed as activators; actives 2.4% (n = 320,000); AID 485313; note: nearly all actives have a fitted effect of over 60% in size
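In 1536-well qHTS, Huh7 cells harboring an NPC1 promoter–luciferase construct received compound for 24 h; activation was quantified by luminescence following luciferase reagent addition.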
SMN2 splice enh – enhancers of SMN2 splice variant expression; HEK293 SMN2-luciferase splicing reporter, luminescence, 30-36 h; actives 2.8% (n = 210,000); Potency, µM (series often up to 46.1 µM), hits mostly activators; note: nearly all actives have a fitted effect of over 55% in size
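HEK293 cells carry an SMN2 […]–luciferase reporter in which exon 7 inclusion puts luciferase in frame. Cells were plated 10-12 h before compound addition, then incubated 30-36 h at 37C. ONE-Glo luminescence was read; sodium butyrate at 4.5 mM final served as control.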
Rab9 promoter act – activators of Rab9 promoter. Huh7 Rab9 promoter-luciferase reporter, luminescence, 24 h. Potency, µM (top dose mostly 9.22 µM), usual class: activators. AID 485297. actives 2.8% (n = 320,000); note: nearly all actives have a fitted effect of over 60% in size
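Steps: seed 1500 Huh7 Rab9-luc cells per well, rest 2 h at 37 °C; add compound in DMSO; incubate 24 h; add luciferase reagent, 10 min ambient; read luminescence.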
FLuc counter – inhibits or activates purified firefly luciferase, miR-21 counter-screen. purified FLuc, Km substrates, luminescence inhibition. Potency, µM (top dose mostly 57.5 µM), hits mostly inhibitors. actives 6.9% (n = 360,000). P08659; note: nearly all actives have a fitted effect of over 55% in size
Target sequence (P08659 whole entry, looked up): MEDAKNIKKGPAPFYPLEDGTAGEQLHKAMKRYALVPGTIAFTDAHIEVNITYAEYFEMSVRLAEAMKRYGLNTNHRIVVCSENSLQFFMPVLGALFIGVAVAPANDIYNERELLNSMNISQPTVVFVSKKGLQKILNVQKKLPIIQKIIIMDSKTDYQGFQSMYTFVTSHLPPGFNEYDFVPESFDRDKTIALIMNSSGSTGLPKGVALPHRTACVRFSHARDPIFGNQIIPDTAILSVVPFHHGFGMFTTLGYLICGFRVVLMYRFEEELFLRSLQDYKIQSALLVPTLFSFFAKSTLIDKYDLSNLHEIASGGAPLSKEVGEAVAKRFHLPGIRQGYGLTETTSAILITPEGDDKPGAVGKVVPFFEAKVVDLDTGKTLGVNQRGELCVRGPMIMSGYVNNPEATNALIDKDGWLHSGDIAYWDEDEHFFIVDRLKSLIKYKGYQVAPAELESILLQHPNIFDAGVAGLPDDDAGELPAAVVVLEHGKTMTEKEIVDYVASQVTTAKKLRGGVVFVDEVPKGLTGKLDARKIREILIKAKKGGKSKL
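Purified P. pyralis luciferase (10nM final) with 10uM D-luciferin and 10uM ATP (Km levels) in 50mM Tris acetate pH 7.5, 10mM Mg acetate, 0.01% Tween-20, 0.05% BSA; qHTS 6-point titration, ~60 µM downward; luminescence read.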
p53 reactivation – restores transcriptional activity of mutant p53 | Potency, µM (series often up to 92.2 µM), hits mostly activators | H1299 p53-A138V BP100-luciferase reporter, luminescence, 24 h | actives 0.063% (n = 320,000); note: nearly all actives have a fitted effect of over 45% in size
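H1299 (p53-null), stable ts p53-A138V + BP100-Luc; 1000 cells/well, Opti-MEM/10% FBS; cpd 4 pt, 1:5; 24 h, 37 deg C, 5% CO2; detection reagent 10 min RT; luminescence.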
Numbers stand for hits; [ ] = dose if it differs, or a comment. Calls come from the whole dose curve; as a rule, active = well fitted curve in the direction sought with a large enough effect; inconclusive = small, poorly fitted or top-dose-only effect, or another doubt; inactive = no such curve, though single readings can be large; an effect the other way counts as inactive or inconclusive.

How did COc1ccc(CCNC(=O)c2n[nH]c3ccccc23)cc1 do in these assays?
ELG1 genotoxic: inactive; NPC1 promoter act: inactive; SMN2 splice enh: inactive; Rab9 promoter act: inactive; FLuc counter: 21.3µM; p53 reactivation: inactive

Results for COc1ccc(C(=O)N/N=C/c2ccc(OC)c(COc3ccccc3)c2)cc1 ?
ELG1 genotoxic: inactive; NPC1 promoter act: inactive; Rab9 promoter act: inactive; FLuc counter: inactive; p53 reactivation: inactive

Results for N#C/C(=C\c1ccc(Cl)cc1)c1nc(-c2ccco2)cs1 ?
ELG1 genotoxic: inactive; NPC1 promoter act: inactive; SMN2 splice enh: inactive; Rab9 promoter act: inactive; FLuc counter: inconclusive; p53 reactivation: inactive

What do the screens show for `COc1ccc(C(=O)CN2C(=O)c3ccccc3C2=O)c(OC)c1`?
ELG1 genotoxic: inconclusive; NPC1 promoter act: inactive; Rab9 promoter act: inconclusive; FLuc counter: 15.1µM; p53 reactivation: inactive

Results for Cc1ccc(N2C(=O)c3ccc(N)cc3C2=O)cc1C ?
ELG1 genotoxic: inconclusive; NPC1 promoter act: 2.5µM; SMN2 splice enh: inactive; Rab9 promoter act: 4µM; FLuc counter: 11µM; p53 reactivation: inconclusive

What do the screens show for `COc1cccc(C=Nc2ccc(N3CCOCC3)cc2)c1O`?
ELG1 genotoxic: inactive; NPC1 promoter act: inactive; Rab9 promoter act: inactive; FLuc counter: 12µM; p53 reactivation: inactive

What do the screens show for `O=C(c1cc(-c2cccc(Cl)c2)on1)N1CCN(c2ccccc2)CC1`?
ELG1 genotoxic: inactive; NPC1 promoter act: inactive; SMN2 splice enh: inactive; Rab9 promoter act: inactive; FLuc counter: inconclusive; p53 reactivation: inactive

Results for COc1ccccc1C(=O)COC(=O)CN1C(=O)c2ccccc2C1=O ?
ELG1 genotoxic: inactive; NPC1 promoter act: inactive; Rab9 promoter act: inactive; FLuc counter: inactive; p53 reactivation: inactive

Results for COc1ccc(-c2cc3nnc(-c4ccccc4)nc3s2)cc1 ?
ELG1 genotoxic: inconclusive; NPC1 promoter act: inactive; SMN2 splice enh: 0.708µM; Rab9 promoter act: inconclusive; FLuc counter: 0.169µM

Results for CC(C)c1ccc(OCc2ccc(C(=O)N3CCCC3)o2)cc1 ?
ELG1 genotoxic: inconclusive; NPC1 promoter act: inconclusive; Rab9 promoter act: 2µM; FLuc counter: 17µM; p53 reactivation: inconclusive

Results for COC(=O)c1ccc(OCC2c3cc(OC)c(OC)cc3CCN2C(=O)c2cccc(C)c2)cc1 (stereo unspecified) ?
FLuc counter: inactive

What do the screens show for `Cc1cc(NC(=O)c2ccccc2Cl)no1`?
ELG1 genotoxic: inconclusive; NPC1 promoter act: inconclusive; SMN2 splice enh: inconclusive; Rab9 promoter act: 4µM; FLuc counter: 15µM; p53 reactivation: inactive

Results for CC[n+]1c(/C=C/C=C2/N(C)c3ccccc3C2(C)C)sc2ccccc21 ?
NPC1 promoter act: inactive; Rab9 promoter act: inactive

What do the screens show for `CCOC(=O)c1c(NC2OC(=O)c3c2ccc(OC)c3OC)sc(C(=O)OC(C)(C)C)c1C` (stereo unspecified)?
ELG1 genotoxic: inconclusive; NPC1 promoter act: inactive; Rab9 promoter act: inactive; FLuc counter: 17µM; p53 reactivation: inconclusive

Results for Cc1cccc(/C(N)=N/OC(=O)CCC2CCCCC2)c1 ?
ELG1 genotoxic: inconclusive; NPC1 promoter act: inactive; SMN2 splice enh: inactive; Rab9 promoter act: inactive; FLuc counter: 6µM; p53 reactivation: inconclusive

What do the screens show for `COc1ccc(NC(=O)Cn2c(=O)n(-c3cccc(C)c3)c(=O)c3c2c2cc(C)ccc2n3C)cc1Cl`?
SMN2 splice enh: inactive; FLuc counter: inactive

Results for O=C(Cn1nnc2ccccc21)c1ccc(Br)cc1 ?
ELG1 genotoxic: inactive; NPC1 promoter act: inactive; Rab9 promoter act: inconclusive; FLuc counter: 24µM; p53 reactivation: inactive

How did COc1cc(/C=C2/C(=N)N3C(SC)=NSC3=NC2=O)ccc1OC(=O)c1ccco1 do in these assays?
ELG1 genotoxic: inconclusive; NPC1 promoter act: inconclusive; Rab9 promoter act: inconclusive; FLuc counter: 27µM; p53 reactivation: inconclusive

How did O=C(c1cc2c(s1)CCCC2)N1CCN(Cc2ccc3c(c2)OCO3)CC1 do in these assays?
ELG1 genotoxic: inactive; NPC1 promoter act: inactive; SMN2 splice enh: inactive; Rab9 promoter act: inactive; FLuc counter: inactive; p53 reactivation: inactive

What do the screens show for `Cc1ccc(O)c(-c2cc(C(=O)NCc3ccncc3)[nH]n2)c1`?
ELG1 genotoxic: inactive; NPC1 promoter act: inactive; SMN2 splice enh: inactive; Rab9 promoter act: inactive; FLuc counter: inactive; p53 reactivation: inactive

Results for CC(=O)c1ccc(NC(=O)/C=C/c2ccc(C)o2)cc1 ?
SMN2 splice enh: 13µM; FLuc counter: 7.6µM

What do the screens show for `O=C1C(=O)c2ccc(-c3ccccc3)cc2-c2ccccc21`?
ELG1 genotoxic: inactive; NPC1 promoter act: inactive; SMN2 splice enh: inactive; Rab9 promoter act: inactive; FLuc counter: inactive; p53 reactivation: inactive

How did CCc1nnc(NC(=O)Nc2ccc(OC)cc2)s1 do in these assays?
ELG1 genotoxic: inconclusive; NPC1 promoter act: inconclusive; SMN2 splice enh: inactive; Rab9 promoter act: inconclusive; FLuc counter: 17µM; p53 reactivation: inactive

How did O=C(CSc1ncn[nH]1)Nc1c(F)cc(F)cc1Br do in these assays?
ELG1 genotoxic: inactive; NPC1 promoter act: inactive; SMN2 splice enh: inactive; Rab9 promoter act: inactive; FLuc counter: inactive; p53 reactivation: inactive

What do the screens show for `O=C(O)c1ccc2c(c1)C(=O)N([C@H](Cc1ccc(Cl)cc1)C(=O)O)C2=O`?
NPC1 promoter act: inactive; Rab9 promoter act: inactive; FLuc counter: inactive

How did Cc1cnc(NC(=O)CSc2ccc(Cl)cc2)s1 do in these assays?
ELG1 genotoxic: inactive; NPC1 promoter act: inactive; SMN2 splice enh: inactive; Rab9 promoter act: inactive; FLuc counter: inconclusive; p53 reactivation: inactive

Results for CN(C)c1ccc(-n2cc3c(=O)n(C)c(=O)n(C)c3c2)cc1 ?
ELG1 genotoxic: inconclusive; NPC1 promoter act: inconclusive; SMN2 splice enh: inactive; Rab9 promoter act: inconclusive; FLuc counter: 17µM; p53 reactivation: inactive

What do the screens show for `Cc1cnc(C(=O)Nc2ccc(N3CCOCC3)cc2)cn1`?
ELG1 genotoxic: inconclusive; NPC1 promoter act: inactive; SMN2 splice enh: inconclusive; Rab9 promoter act: inconclusive; FLuc counter: inconclusive; p53 reactivation: inconclusive

Results for O=C(/C=C/c1ccc(Br)cc1)NC(=O)c1ccccc1O ?
ELG1 genotoxic: inconclusive; NPC1 promoter act: 3.5µM; SMN2 splice enh: 22µM; Rab9 promoter act: 1.8µM; FLuc counter: 0.38µM; p53 reactivation: inactive
